CYP2C9 inh – blocks human cytochrome P450 2C9 | 20% of 96,000 active | inhibition, % at 5 µM | AID 777 | P11712 | CYP2C9 Supersomes, luciferin-H conversion, luminescence;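 active = blocking of liver enzyme CYP2C9 beyond about 50% at 5 µM, limit read from the data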
Target sequence (P11712 whole entry, looked up): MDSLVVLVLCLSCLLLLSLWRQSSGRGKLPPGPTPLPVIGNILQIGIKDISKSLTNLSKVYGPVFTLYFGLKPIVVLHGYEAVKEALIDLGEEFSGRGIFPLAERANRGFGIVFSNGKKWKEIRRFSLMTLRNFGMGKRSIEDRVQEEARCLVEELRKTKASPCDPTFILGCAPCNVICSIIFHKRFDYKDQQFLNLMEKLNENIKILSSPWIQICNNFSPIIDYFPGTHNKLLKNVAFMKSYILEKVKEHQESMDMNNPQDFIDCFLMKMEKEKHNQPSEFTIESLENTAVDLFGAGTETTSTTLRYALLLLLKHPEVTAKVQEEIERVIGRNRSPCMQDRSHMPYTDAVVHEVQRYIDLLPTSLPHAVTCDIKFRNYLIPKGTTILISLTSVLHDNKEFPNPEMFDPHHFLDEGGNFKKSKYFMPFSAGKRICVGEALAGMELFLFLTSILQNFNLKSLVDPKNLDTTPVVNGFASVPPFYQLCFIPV
PostGolgi yeast – growth inhibition of a yeast mutant, post-Golgi transport screen. post-Golgi transport phenotypic cell assay. inhibition, % at 10 µM. 0.9% of 98,000 active. AID 739;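 also: yeast cells grown in 1536-well plates; yeast grown about 18 h at 30C before absorbance read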
CYP2C19 act – activators of human cytochrome P450 2C19; activation factor at 5 µM; AID 1025; 96,000 tested, under 10 active; P33261; recombinant CYP2C19, luciferin-H EGE luminescence; active compounds read high; 0 = fully inhibited enzyme, 1 = untreated enzyme;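 active = activation factor of at least 2 at 5 µM in the primary screen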;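 also: 0 = wells with 2.5 mM tranylcypromine and 1 = vehicle-only wells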
PostGolgi ctrl – growth of the yeast control strain, post-Golgi counter-screen; AID 738; 5% of 98,000 active; efflux-deficient yeast background strain, growth absorbance A615, 16 h; inhibition, % at 10 µM
CYP2C9 act – increases human cytochrome P450 2C9 activity | recombinant CYP2C9, luciferin-H conversion, luminescence; active compounds read high; factor 1 = untreated enzyme, 0 = blocked | activation factor at 5 µM | 1.4% of 96,000 active | AID 1024;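 active = activation factor of 2 or more for CYP2C9 at a 5 µM dose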;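 also: 0 = sulfaphenazole-blocked wells and 1 = vehicle-only wells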
CYP2C19 inh – human CYP2C19 inhibition; CYP2C19 Supersomes, luciferin-H EGE luminescence, 30 min; inhibition, % at 5 µM; AID 778; 21% of 96,000 active;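 active = CYP2C19 inhibition above a set limit at 5 µM in the primary screen, cut at about 50% in these data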;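 also: plate controls were negative control wells for no effect and 2.5 mM tranylcypromine positive control for full effect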
* = called active by the depositor; nt = no result given. In the library only some 32% were active in any assay of this set; here they are far more common. Rule as the data show it, unless noted: active = inhibition above about 30%; inactive = the rest.

SMILES	CYP2C9 inh	PostGolgi yeast	CYP2C19 act	PostGolgi ctrl	CYP2C9 act	CYP2C19 inh
Cc1ccc(CNC(=O)C2CC(c3ccccc3[N+](=O)[O-])=NO2)cc1 (stereo not given)	-31.4	4.5	0.8	12.0	1.3	23.4
Cc1cccc(OCCCC(=O)Nc2ccc(S(=O)(=O)Nc3onc(C)c3C)cc2)c1	4.9	3.9	1.1	17.6	1	-6.1
CC(=O)Nc1ccc(S(=O)(=O)N(C)c2ccccc2)cc1	15.6	-6.9	0.7	21.1	0.8	31.3
O=C(CN1CCNCC1)Nc1ccc(Oc2ccccc2)cc1	5.0	4.7	0.9	39.2*	0.9	7.3
CCOC(=O)CCc1nc2ccccc2[nH]1	24.3	4.6	0.3	-2.8	0.8	68.8*
O=C(CNCc1ccco1)Nc1ccccc1-n1cccc1	nt	5.0	nt	1.7	nt	nt
COc1ccc(-n2c(-c3ccccc3)cc3c2CCCC3=O)cc1	26.1	9.7	0.2	67.9*	0.7	75.5*
CCOC(=O)C(C)Sc1ncc(OC)c(=O)[nH]1 (stereo not given)	-3.3	0.0	1	6.2	1	2.8
c1ccc(N2CCN(c3ncnc4c3oc3ccccc34)CC2)cc1	13.5	-1.2	1	34.8*	0.9	-3.6
COc1cc2c(cc1OC)-c1cc(NC3CCCCCCC3)nc(=O)n1CC2	51.0*	1.8	0.6	14.0	0.5	37.7
CN(c1cccc(Cl)c1)S(=O)(=O)c1cccc(C(=O)NC2=NCCS2)c1	81.8*	3.8	0.3	12.4	0.2	73.8*
COc1ccc(C(=O)c2cnc(/N=C/N(C)C)s2)cc1	16.7	9.8	0.8	10.2	0.8	23.8
CN(C)C(=O)CSc1nnc(C23CC4CC(CC(C4)C2)C3)o1	-3.6	3.7	0.8	14.9	1	15.2
CN(CC(=O)N1CCCCC1)S(=O)(=O)c1cccc2cccnc12	-105.1	3.0	1	-1.6	2.1*	3.4
CN(C)S(=O)(=O)Oc1cccc(C(=O)Nc2ccc(Cl)cc2)c1	68.0*	26.1	0.6	6.5	0.3	44.9
CC(C)CC(=O)Nc1ccccc1N1CCOCC1	4.4	-10.8	0.9	2.2	1	13.6
CC(C)OCCCN1C(=O)c2ccccc2C1C(=O)NC1CCCCC1 (stereo not given)	0.6	5.0	1.1	2.9	1	-7.1
COc1ccc(OC)c(NC(=O)CSc2nnc(Cn3c(=O)sc4ccccc43)n2C)c1	nt	5.0	nt	0.6	nt	nt
COc1cc2c(cc1OC)CN(c1ccc(-c3ccccc3OC)nn1)CC2	-139.7	4.3	0.4	4.8	2.4*	62.5*
COc1ccc(Cc2c(O)nc(SC)n(C(C)=O)c2=O)cc1	45.4	-7.2	0.5	9.7	0.5	52.8*
O=C(O)c1cccc(NC(=O)C23CC4CC(C2)CC(n2cnc(Cl)n2)(C4)C3)c1	70.9*	5.2	0.4	1.2	0.3	61.7*
CCOc1ccc(C(=O)Nc2ccc(S(=O)(=O)N3CCOCC3)cc2)cc1OCC	8.9	-3.8	1.1	19.7	0.9	-7.0
CN(C(=O)c1cccc(C#N)c1)c1nnc(-c2cnccn2)s1	-4.6	17.7	0.9	-3.9	1	8.6
NC(=O)NC(Cc1ccccc1)C(=O)Nc1ccc(S(N)(=O)=O)cc1 (stereo not given)	-8.8	4.7	1	-9.9	1.1	-1.1
Cc1ccccc1NC(=O)C(=O)NCc1ccccn1	-0.8	-2.5	0.1	6.2	1	89.4*
SMILES	CYP2C9 inh	PostGolgi yeast	CYP2C19 act	PostGolgi ctrl	CYP2C9 act	CYP2C19 inh
Cc1ccc(-c2nnn(CC(=O)N(CC(=O)NCC3CCCO3)c3ccccc3)n2)o1 (stereo not given)	11.3	-9.8	0.8	3.0	0.9	17.8
NS(=O)(=O)c1ccc(CCNC(=O)c2ccc(S(=O)(=O)N3CCCCC3)cc2)cc1	60.6*	-1.6	0.6	4.1	0.4	40.2
COc1ccc(CCNC(=O)C(=O)NCc2ccc(C)cc2)cc1OC	-5.1	-0.6	0.9	-5.0	1.1	12.2
CC(C)CCN(C(=O)Nc1ccccc1)C(C)c1cccs1 (stereo not given)	73.5*	2.9	0.8	14.2	0.3	16.6
Cc1ccc(-c2nn3c(-c4ccco4)nnc3c3ccccc23)cc1S(=O)(=O)N1CCOCC1	17.3	nt	0.9	nt	0.8	5.8
COC(=O)C1=C(C)NC(=O)NC1c1cc(Cl)ccc1OC (stereo not given)	15.6	1.3	1.1	18.5	0.8	-5.4
O=C(C1CC1)N(Cc1ccco1)c1nc(-c2ccccc2)cs1	34.0	-7.7	0.8	28.9	0.7	21.7
C=CCSc1nnc2n(-c3ccccc3OC)c(=O)c3c4c(sc3n12)CCC4	-12.4	-2.9	1	13.1	1.1	4.8
CCC(Sc1ncccc1C(=O)O)C(=O)N1CCCC1 (stereo not given)	nt	-0.5	nt	1.7	nt	nt
C=CCn1c(SCc2nc3ccccc3[nH]2)nnc1-c1ccncc1	46.4	-2.4	0.1	9.2	0.5	93.2*
Cn1ccnc1SCC(=O)Nc1ccc2ccccc2c1	19.0	6.1	0.1	11.3	0.8	93.2*
Cc1noc(NS(=O)(=O)c2ccc(N/C=C/C(=O)c3ccncc3)cc2)c1C	50.9*	5.3	1.1	4.6	0.5	-7.9
O=C(Nc1ccccc1)N1CCN(c2cccc(C(F)(F)F)c2)CC1	-100.0	-5.0	0.4	4.2	2*	58.3*
CNC(=O)CN1C(=O)C2C3C=CC(C3)C2C1=O (stereo not given)	-15.1	0.5	0.9	2.1	1.2	9.6
O=C(O)c1cccc(C(=O)Nc2cccc(NC(=O)C3CCCO3)c2)c1 (stereo not given)	29.4	-6.6	0.4	0.6	0.7	61.7*
C/C(=C\c1ccccc1)C(=O)NC1CCSC1=O (stereo not given)	-0.4	-2.2	0.8	5.6	1	21.1
Cc1ccc(OCCCn2ccnc2)cc1C	96.1*	10.3	0	0.0	0	100.4*
Cc1cccc(NC(=S)NC(=O)CCc2ccccc2)c1	5.6	-8.1	0.7	9.5	0.9	33.8
CCCCCCOC(=O)C[N+](C)(C)CCOC1CC2CCC1(C)C2(C)C (stereo not given)	1.8	15.9	0.8	36.8*	1	18.2
CCC(C)NS(=O)(=O)c1ccc(S(=O)(=O)N(CC(=O)Nc2ccccc2)Cc2ccco2)cc1 (stereo not given)	41.6	15.5	0.7	-0.9	0.6	28.7
CSc1ccccc1C(=O)Nc1cccc(C(C)O)c1 (stereo not given)	-11.6	4.0	1	-2.1	1.1	-0.5
Cc1cc(C)nc(NC2=NCC(=O)N2c2ccccc2Br)n1	nt	3.2	nt	4.1	nt	nt
Cc1ccccc1NCN1C(=O)C2C3C=CC(C3)C2C1=O (stereo not given)	-10.6	-4.3	1	32.5*	1.1	-2.5
